The entries come from a sample that favours hits as a whole.
LmPK inh = inhibitors of Leishmania mexicana pyruvate kinase; AID 1721; 290,000 compounds, 0.37% hits; Potency, µM (highest dose often 57.5 µM), for inactives: top-dose activity change, negative = inhibition, actives largely listed as inhibitors; purified LmPK, Kinase-Glo ATP luminescence, 1 h; further: potency means the concentration at half of the fitted maximal effect; on the % scale 0 is the no-effect control and ±100 the full control effect
Target sequence (Q27686 whole entry, looked up): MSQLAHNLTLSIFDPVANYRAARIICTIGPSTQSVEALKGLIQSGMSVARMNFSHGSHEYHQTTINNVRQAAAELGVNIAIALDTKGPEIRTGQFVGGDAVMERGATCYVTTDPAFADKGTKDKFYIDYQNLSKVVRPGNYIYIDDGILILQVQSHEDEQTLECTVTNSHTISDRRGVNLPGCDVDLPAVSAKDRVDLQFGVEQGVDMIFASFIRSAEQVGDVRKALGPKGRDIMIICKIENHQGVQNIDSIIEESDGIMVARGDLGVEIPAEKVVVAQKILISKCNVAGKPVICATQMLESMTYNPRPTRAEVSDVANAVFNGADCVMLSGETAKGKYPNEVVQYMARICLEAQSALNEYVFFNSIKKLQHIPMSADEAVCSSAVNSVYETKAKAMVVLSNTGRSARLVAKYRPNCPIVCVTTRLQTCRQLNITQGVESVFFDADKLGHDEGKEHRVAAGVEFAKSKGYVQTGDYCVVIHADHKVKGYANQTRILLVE
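Purified LmPK (0.1 nM) with 0.5 mM PEP and 0.1 mM ADP in imidazole buffer pH 7.2 with MgCl2/KCl, 1 h at room temperature. ATP formed was read by luciferase luminescence and normalized to no-enzyme and uninhibited controls.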
Shiga inhibitor = Shiga toxin inhibition; Vero cells, Shiga toxin protein synthesis inhibition reporter; inhibition, % at 38.7 µM; 290,000 compounds, 9.2% hits; AID 2315; in the data active means inhibition mostly above about 28%, no sharp cut-off; inactive means mostly below about 43%; further: 0% is about no effect
TbPYK inhibitor = blocks Trypanosoma brucei pyruvate kinase; Q57TT1; TbPYK enzyme, Kinase-Glo Plus ATP luminescence, 45 min; Potency, µM (titrated, usually from 76.8 µM), for inactives: top-dose activity, negative = inhibition, usual class: inhibitors; 410,000 compounds, 0.12% hits; AID 624173; further: potency means the concentration at half of the fitted maximal effect; on the % scale 0 is the no-effect control and ±100 the full control effect; nearly all actives have a fitted effect of over 50% in size
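TbPYK + substrate in 50 mM TEA pH 7.2, 100 mM KCl, 10 mM MgCl2, 0.05% BSA, 0.01% Tween-20; cpd pinned; ADP 130 uM final; 45 min RT; Kinase-Glo Plus 10 min; luminescence endpoint.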
Sm TGR block = inhibitors of Schistosoma mansoni thioredoxin glutathione reductase. 360,000 compounds, 3% hits. Potency, µM (highest dose often 114 µM), for inactives: top-dose activity change, negative = inhibition, usual class: inhibitors. purified TGR, DTNB reduction, TNB absorbance 405 nm; further: potency means the concentration at half of the fitted maximal effect; on the % scale 0 is the no-effect control and ±100 the full control effect; nearly all actives have a fitted effect of over 60% in size
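TGR 20 nM + NADPH 100 uM (dispensed conc.), cpd preinc 15 min RT; start with NADPH (500 uM addition) then DTNB (15 mM addition). Kinetic TNB absorbance, 405 nm filter. Four-parameter Hill fit across titration.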
Giardia FBPA inh = Giardia lamblia aldolase inhibition. purified Giardia FBPA. 290,000 compounds, 0.71% hits. AID 2451. Potency, µM (highest dose often 59.6 µM), inactives show at the highest dose activity, negative = inhibition, most hits filed as inhibitors. A8B2U2; further: potency means the concentration at half of the fitted maximal effect; on the % scale 0 is the no-effect control and ±100 the full control effect; nearly all actives have a fitted effect of over 55% in size
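40 nM FBPA preincubated 10 min at RT with compound (up to 57.5 uM final), then substrate plus GAPDH/TPI/NAD/arsenate coupling and diaphorase/resazurin added. Fluorescence read after 20 min at RT, 525/598 nm.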
CHX counter = counter-screen for Shiga toxin inhibitors: cycloheximide protein synthesis inhibition | cell reporter, cycloheximide protein synthesis inhibition counterscreen | max response, % | 300,000 compounds, 12% hits | AID 2314; in the data active means max response mostly above about 13%, no sharp cut-off; inactive means mostly below about 14%; further: read at 38.3 µM for the half of the compounds with a filed dose; 0% is about no effect
Numbers without * were called inactive; [ ] = dose if it differs, or a comment. Unless noted, the call rests on the fitted dose curve; in most records, active means well fitted curve in the direction sought with a large enough effect; inconclusive means small, poorly fitted or top-dose-only effect, or another doubt; inactive means no such curve, though single readings can be large; an effect the other way counts as inactive or inconclusive.

What do the screens show for `COc1ccc(/C=C/C(=O)O)cc1Cl`?
LmPK inh: 3%; Shiga inhibitor: -4; TbPYK inhibitor: 6%; Sm TGR block: 9%; Giardia FBPA inh: 1%; CHX counter: -2

What do the screens show for `CC1=C(C#N)C(c2ccc(O)cc2)C2=C(CCCC2=O)N1` (stereo not drawn)?
LmPK inh: 0%; Shiga inhibitor: -19; TbPYK inhibitor: -2%; Sm TGR block: 0%; Giardia FBPA inh: 2%; CHX counter: 0

How did CN(C)c1ccc(/C=C(/C#N)C(=O)NCc2ccccc2)o1 do in these assays?
LmPK inh: -1%; Shiga inhibitor: 31; TbPYK inhibitor: -9%; Sm TGR block: -27%; Giardia FBPA inh: -5%; CHX counter: 59*

Results for O=C(COc1ccccc1)Nc1ccc2c(c1)nc1n2CCOC1 ?
LmPK inh: 0%; Shiga inhibitor: 134*; TbPYK inhibitor: -6%; Sm TGR block: 5%; Giardia FBPA inh: 18%; CHX counter: 20

Results for O=C(CSc1nc(-c2ccccc2)ns1)N1CCOCC1 ?
LmPK inh: 1%; Shiga inhibitor: 91*; TbPYK inhibitor: -8%; Sm TGR block: 4%; Giardia FBPA inh: -8%; CHX counter: 39*

How did COc1ccc(C(=O)NCC(=O)OCC(=O)Nc2sccc2C#N)cc1OC do in these assays?
LmPK inh: -4%; Shiga inhibitor: 36*; TbPYK inhibitor: -2%; Sm TGR block: 1%; Giardia FBPA inh: -5%; CHX counter: 22*

How did COc1ccccc1C1=NNC(=Nc2cccc(S(=O)(=O)N(C)C)c2)SC1 do in these assays?
LmPK inh: 8%; Shiga inhibitor: -5; TbPYK inhibitor: -26%; Sm TGR block: 6%; Giardia FBPA inh: -30%; CHX counter: 3

What do the screens show for `CC(/C=C/c1ccc(N(C)C)cc1)=N\N=C(/N)SC1CC(=O)N(c2ccc(C(=O)O)cc2)C1=O` (stereo not drawn)?
LmPK inh: 6%; Shiga inhibitor: 70*; TbPYK inhibitor: -3%; Sm TGR block: inconclusive; Giardia FBPA inh: -3%; CHX counter: 45*

What do the screens show for `COc1ccc(-c2nn(C)c3sc(C(=O)Nc4cc(OC)c(OC)c(OC)c4)cc23)cc1OC`?
TbPYK inhibitor: 7%; Sm TGR block: -6%

What do the screens show for `Cc1ccc(-c2noc(COc3ccc(Br)c(C)c3)n2)cc1`?
TbPYK inhibitor: 2%; Sm TGR block: 3%

What do the screens show for `Fc1ccc(CSc2nc3ccccc3[nH]2)cc1`?
LmPK inh: 22µM*; Shiga inhibitor: 132*; TbPYK inhibitor: -8%; Sm TGR block: -6%; Giardia FBPA inh: -12%; CHX counter: 49*

Results for CCCC(CCC)C(N)=O ?
TbPYK inhibitor: -10%

Results for CCCCCCCNC(=O)C1(CC2CC(c3ccccc3)=NO2)CCNCC1 (stereo not drawn) ?
TbPYK inhibitor: 1%; Sm TGR block: inconclusive

Results for N#Cc1cccc(-c2nnc(SCc3ccccc3C#N)o2)c1 ?
LmPK inh: 1%; Shiga inhibitor: 89*; TbPYK inhibitor: 8%; Sm TGR block: 1%; Giardia FBPA inh: 0%; CHX counter: 46*

How did COC(=O)N[C@@H](c1cccc(C)c1)[C@@H](C)[N+](=O)[O-] do in these assays?
Giardia FBPA inh: 0%

What do the screens show for `O=C(O)CCc1ccc(-c2ccc(Br)cc2)n1NC(=O)c1ccc([N+](=O)[O-])cc1`?
LmPK inh: 9%; Shiga inhibitor: 18; TbPYK inhibitor: 0%; Sm TGR block: 45µM*; Giardia FBPA inh: 4%; CHX counter: -2

Results for Cc1cccc(-c2cc3c(N=O)c4ccccc4c-3n[nH]2)c1 ?
LmPK inh: -14%; Shiga inhibitor: 104*; TbPYK inhibitor: -17%; Sm TGR block: -6%; Giardia FBPA inh: 0%; CHX counter: 46*

How did O=c1[nH]c2ccccc2c(O)c1O do in these assays?
LmPK inh: -24%; Shiga inhibitor: -9; TbPYK inhibitor: inconclusive; Sm TGR block: inconclusive; Giardia FBPA inh: 4µM*; CHX counter: 1

Results for CCOCCCn1c(SCC(=O)Nc2ccccc2Cl)nc2c(oc3ccccc32)c1=O ?
TbPYK inhibitor: -1%; Sm TGR block: 7%

What do the screens show for `CC1CCN(C2=C(NS(=O)(=O)c3ccc(Br)cc3)C(=O)c3ccccc3C2=O)CC1`?
LmPK inh: -3%; Shiga inhibitor: 38*; TbPYK inhibitor: -5%; Sm TGR block: -14%; Giardia FBPA inh: -30%; CHX counter: 32*

Results for Clc1cccc(Oc2ncc(CN3CCOCC3)s2)c1 ?
LmPK inh: -1%; Shiga inhibitor: 25; TbPYK inhibitor: -7%; Sm TGR block: 2%; Giardia FBPA inh: 3%; CHX counter: 20*

How did Cc1ccccc1NC(=O)c1sc2nc(-c3ccncc3)ccc2c1N do in these assays?
TbPYK inhibitor: -7%; Sm TGR block: 6%

What do the screens show for `CC(C)(C)c1cc(CN2CCCCC2)cc(C(C)(C)C)c1O`?
LmPK inh: -1%; Shiga inhibitor: -11; Sm TGR block: 45µM*; Giardia FBPA inh: inconclusive; CHX counter: -2

What do the screens show for `CSc1nnc(-c2ccccc2SC)o1`?
LmPK inh: -6%; Shiga inhibitor: 36; TbPYK inhibitor: -3%; Sm TGR block: 5%; Giardia FBPA inh: -2%; CHX counter: 1

How did CN=c1scc(-c2ccc(OC)cc2)n1/N=C(\C)c1cccnc1 do in these assays?
LmPK inh: -3%; Shiga inhibitor: 57*; TbPYK inhibitor: 3%; Sm TGR block: 6%; Giardia FBPA inh: 1%; CHX counter: 32*

What do the screens show for `Cc1ccc(Nc2ncnc3nc[nH]c23)cc1Cl`?
LmPK inh: 3%; Shiga inhibitor: 63*; TbPYK inhibitor: -8%; Sm TGR block: 4%; Giardia FBPA inh: 0%; CHX counter: 50*

How did O=C(CCC1N=C2c3ccccc3N=C(SCc3ccccc3F)N2C1=O)NC1CCCCC1 (stereo not drawn) do in these assays?
TbPYK inhibitor: 2%; Sm TGR block: -3%

How did N#Cc1ccc(/C=C/C(=O)c2ccco2)cc1 do in these assays?
LmPK inh: 2%; Shiga inhibitor: 26; TbPYK inhibitor: -3%; Sm TGR block: inconclusive; Giardia FBPA inh: -7%; CHX counter: 6

How did Nc1c(C(=O)NC2CCCC2)c2nc3ccccc3nc2n1N do in these assays?
LmPK inh: -4%; Shiga inhibitor: 43*; TbPYK inhibitor: 0%; Sm TGR block: -16%; Giardia FBPA inh: -1%; CHX counter: 71*

Results for COc1ccccc1N1C(=O)c2ccc(C(=O)Nc3nccs3)cc2C1=O ?
LmPK inh: -4%; Shiga inhibitor: 29; TbPYK inhibitor: 9%; Sm TGR block: -4%; Giardia FBPA inh: -3%; CHX counter: 20

Bioassay records from PubChem.
